Experimental data as given in PubChem BioAssay (NCATS).
Where “and” joins values, the source holds several entries; their conditions need not be identical. Equal values may be shown once. A number with no mark means an inactive call. Inconclusive results are not listed. A call without a number means that no potency is given here. Calls of active or inactive are those of the source. Unless noted, the call rests on the fitted dose curve; in most records, active means well fitted curve in the direction sought with a large enough effect; inconclusive means small, poorly fitted or top-dose-only effect, or another doubt; inactive means no such curve, though single readings can be large; an effect the other way counts as inactive or inconclusive.

What was measured:
[1] = Cell Viability - HepG2 (AID 433; calls by dose curve;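 further: potency means the concentration at half of the fitted maximal effect; potency for ATP loss meaning cytotoxicity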); conditions: qHTS
How it was run: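 HepG2 cells, 1500 per well, treated 40 hr at 37 °C in complete medium; viability from intracellular ATP by CellTiter-Glo luminescence. Normalized to DMSO and 100 uM tamoxifen; AC50 from Hill fit of qHTS concentration-response.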

[2] = Cell Viability - N2a (AID 540); conditions: N2a mouse neuroblastoma cell viability; activity change, negative = cytotoxicity: at 92.2 µM (top of the series); further: nearly all actives have a fitted effect of over 45% in size
How it was run: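 CellTiter-Glo ATP luminescence, read 20 min after reagent at room temperature, reported viability following 40 h compound treatment at 37 °C. N2a mouse neuroblastoma cells seeded 1500/well; Hill equation gave AC50.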

[3] = Cell Viability - Renal Proximal Tubule (AID 545); conditions: renal proximal tubule cells viability, primary cells of rat origin; at 91.7 µM (top of the series); further: nearly all actives have a fitted effect of over 40% in size
How it was run: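 Rat renal proximal tubule primary cells, 1000/well, exposed to compounds for 40 hr at 37 °C in complete medium; cellular ATP read by CellTiter-Glo luminescence. AC50 from concentration-response fitted with standard Hill equation.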

[4] = Cell Viability - Mesenchymal (AID 546); conditions: mesenchymal cells viability, qHTS; activity change, negative = cytotoxicity: at 91.7 µM (top of the series);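 further: cells exposed to compound for 40 hours before reading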
How it was run: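 CellTiter-Glo luminescence (intracellular ATP, 20 min room temperature) after 40 hr compound exposure at 37 °C of 1000 glomerulus-derived human kidney mesenchymal cells/well; AC50 values obtained by fitting qHTS concentration-response data to the Hill equation.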

[5] = Cellular Toxicity (caspase-3) HepG2 (AID 654); conditions: HepG2 caspase-3 activation, luminescence, 0% = DMSO only, 100% = tamoxifen; series mostly up to 92.2 µM;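 further: cells exposed to compound for 16 hours before reading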
How it was run: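 Caspase 3/7 activation is measured as a luminescence increase (aminoluciferin substrate) after 16 h compound exposure of human hepatocarcinoma HepG2 cells. AC50 values are Hill fits, scaled between DMSO baseline and 100 uM tamoxifen stimulation.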

[6] = Cellular Toxicity (caspase-3) Jurkat (AID 655); conditions: Jurkat caspase-3 activation, luminescence, DMSO = 0%, tamoxifen = 100%; at 92.2 µM (top of the series);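 further: cells exposed to compound for 16 h at 37 °C before reading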
How it was run: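 Jurkat cells (5000/well) in complete medium exposed 16 h at 37 C; caspase-3/7 activity read by Caspase-Glo luminescence after 20 min at room temperature. Normalized to DMSO and 100 uM tamoxifen; AC50 from Hill fits.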

[7] = Cellular Toxicity (caspase-3) HUV-EC-C (AID 656); conditions: HUV-EC-C cells, caspase-3 activation (apoptosis), vehicle = 0, 100 µM tamoxifen = 100%; series mostly up to 92.2 µM
How it was run: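 HUV-EC-C cells (1000/well) in complete medium, compound-treated 16 h at 37 °C; caspase-3/7 activity read by Caspase-Glo 3/7 luminescence. Normalized to DMSO (basal) and 100 uM tamoxifen (100%); AC50 from Hill-equation concentration-response fits.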

[8] = Cellular Toxicity (caspase-3) SHSY5Y (AID 657); conditions: SH-SY5Y caspase-3 activation, DMSO zero, 10 µM staurosporine = 100%; series mostly up to 91.7 µM
How it was run: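 SH-SY5Y human neuroblastoma cells, 1500/well, exposed to compound for 16 hours at 37 °C in complete medium. Caspase-3/7 activity read by Caspase-Glo luminescence after 1 hr at room temperature, normalized to DMSO and 10 uM staurosporine; AC50 from Hill fit.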

[9] = Cellular Toxicity (caspase-3) BJ (AID 658); conditions: BJ fibroblasts, luminescence, normalized: DMSO 0%, staurosporine 100%; series mostly up to 91.7 µM
How it was run: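 Caspase-Glo 3/7 luminescence, read 1 hr after reagent at room temperature, in normal BJ fibroblasts exposed 16 hours at 37 °C. AC50 values from Hill-equation concentration-response, scaled between DMSO basal and 10 uM staurosporine as 100%.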

[10] = Cellular Toxicity (caspase-3) MRC-5 (AID 659); conditions: MRC-5 cells, luminescence, normalized: DMSO 0%, 10 µM staurosporine 100%; series mostly up to 91.7 µM
How it was run: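 Luminescent Caspase-Glo 3/7 read-out (1 h, room temperature) after a 16 h, 37 °C compound exposure of MRC-5 lung fibroblasts at 1500 cells/well. Concentration-response AC50 from Hill equation; 0% DMSO, 100% 10 uM staurosporine.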

[11] = Cellular Toxicity (caspase-3) Mesangial (AID 660); conditions: mesangial cells, normalized: DMSO 0%, 100 µM tamoxifen 100%; series mostly up to 91.7 µM;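 further: cells exposed to compound for 16 h before the caspase read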
How it was run: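 Caspase 3/7 activation measured by Caspase-Glo 3/7 luminescence (20 min, room temperature) following 16 h exposure of mesangial cells (1000/well); AC50 from Hill-equation fit, normalized to DMSO and 100 uM tamoxifen.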

[12] = Cellular Toxicity (caspase-3) SK-N-SH (AID 661); conditions: SK-N-SH caspase-3 activation, qHTS, DMSO as zero, staurosporine as full; series mostly up to 91.7 µM
How it was run: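 Caspase 3/7 activation was read by luminogenic substrate cleavage after 16 hour treatment of SK-N-SH cells. Signal was scaled between DMSO and 10 uM staurosporine, and concentration-response data were fitted with the Hill equation for AC50.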

[13] = Cellular Toxicity (caspase-3) Hek293 (AID 664); conditions: HEK293 caspase-3 activation, DMSO = 0%, 100 µM tamoxifen = 100%; series mostly up to 92.2 µM;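 further: cells exposed to compound for 16 h at 37 °C before readout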
How it was run: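 Concentration-response qHTS: caspase 3/7 activation measured by luminescent aminoluciferin substrate cleavage after 16 h compound exposure of Hek 293 cells. AC50 from Hill equation, with DMSO as basal and 100 uM tamoxifen as 100%.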

[14] = Cellular Toxicity (caspase-3) N2a (AID 665); conditions: N2a cells, luminescence, normalized: DMSO 0%, 10 µM staurosporine 100%; series mostly up to 92.2 µM;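 further: compound exposure lasted 16 h at 37 °C before readout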
How it was run: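 Caspase-3/7 activation measured as luminescence from Caspase-Glo reagent (1 h, room temperature) after 16 h compound exposure of mouse N2a cells. AC50 values from Hill-equation concentration-response, scaled between DMSO and 10 uM staurosporine.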

[15] = Cellular Toxicity (caspase-3) NIH 3T3 (AID 666); conditions: NIH 3T3 caspase-3 activation, apoptosis/toxicity, 0% DMSO, 100% is 100 µM tamoxifen; series mostly up to 92.2 µM
How it was run: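 Caspase-Glo 3/7 luminescence reported caspase activation in 1000 NIH 3T3 cells/well after 16 h compound exposure at 37 C. DMSO set basal and 100 uM tamoxifen set 100% stimulation; concentration-response modeled with the Hill equation for AC50.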

[16] = Cellular Toxicity (caspase-3) Renal Proximal Tubule (AID 667); conditions: renal proximal tubule cells, primary cells freshly taken from rat, solvent-only wells 0%, staurosporine 100%; series mostly up to 91.7 µM;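 further: cells exposed to compound for 16 hours at 37 °C before detection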
How it was run: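 Freshly isolated primary rat kidney proximal tubule cells, 1000/well, treated 16 hr at 37 °C, then Caspase-Glo 3/7 luminescence after 1 hr. Normalized to DMSO and 10 uM staurosporine; AC50 from Hill fit.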

[17] = qHTS Assay for Identification of Small Molecule Inducers of Hypoxia Response (AID 2120; active means well fitted curve in the direction sought with a large enough effect in the signal ratio, with a control signal flat, not every such curve was filed as active; the % refers to the signal ratio); conditions: hypoxia response reporter cells, beta-lactamase ratio readout; series mostly up to 104 µM
How it was run: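 Reporter induction read as the CCF4 blue/green (460nm/530nm) emission ratio after 2.5 h dye loading at room temperature. ME-180 HRE-beta-lactamase cells received titrated compounds for 17 h at 37 degrees Celsius; AC50 values derived.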

[18] = target: Thyroid hormone receptor beta (Homo sapiens) (UniProt P10828); test: qHTS assay for small molecule antagonists of thyroid hormone receptor beta signaling (AID 588547; active means well fitted inhibition curve with a large enough effect in the signal ratio, with a control signal flat, not every such curve was filed as active; the % refers to the signal ratio;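 further: cells stimulated with 0.4 nM T3 agonist during compound exposure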); conditions: TR-UAS-bla HEK293, beta-lactamase ratio, antagonist mode, 18 h
How it was run: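 Inhibition of T3-driven (0.4nM final) beta-lactamase reporter activity was measured over 0.59 nM to 92 uM compound after 18 h at 37 C. The cells were GripTite HEK293 TR-UAS-bla in charcoal/dextran-stripped serum, with CCF4 ratio read-out and IC50 from Hill fits.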

[19] = target: Voltage-gated inwardly rectifying potassium channel KCNH2 (Homo sapiens) (UniProt Q12809); test: qHTS Assay for Small Molecule Inhibitors of the Human hERG Channel Activity (AID 588834); conditions: U2OS BacMam hERG, FluxOR thallium flux fluorescence; series mostly up to 92.2 µM;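 further: top concentration of the series differs between compounds; lower thallium flux fluorescence means stronger hERG block; nearly all actives have a fitted effect of over 50% in size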
How it was run: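 Thallium serves as surrogate for K+ influx through BacMam-delivered hERG in U2OS cells. Compounds are added for about 10 minutes after dye loading; stimulation buffer then starts flux, monitored kinetically on FDSS.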

[20] = qHTS assay for cell viability of the p53RE-bla HCT-116 cell line (AID 743292); conditions: p53RE-bla HCT-116 viability, ATP luminescence, 16 h; series mostly up to 95 µM; further: nearly all actives have a fitted effect of over 55% in size
How it was run: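 Quantitative high-throughput format: compounds in DMSO were pinned onto p53RE-bla HCT-116 cells (4,000/well) and incubated 16 h at 37 C. Total intracellular ATP, read by CellTiter-Glo luminescence, reflects viable cell number.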

Chain of Thyroid hormone receptor beta (Homo sapiens) (P10828 whole entry, looked up): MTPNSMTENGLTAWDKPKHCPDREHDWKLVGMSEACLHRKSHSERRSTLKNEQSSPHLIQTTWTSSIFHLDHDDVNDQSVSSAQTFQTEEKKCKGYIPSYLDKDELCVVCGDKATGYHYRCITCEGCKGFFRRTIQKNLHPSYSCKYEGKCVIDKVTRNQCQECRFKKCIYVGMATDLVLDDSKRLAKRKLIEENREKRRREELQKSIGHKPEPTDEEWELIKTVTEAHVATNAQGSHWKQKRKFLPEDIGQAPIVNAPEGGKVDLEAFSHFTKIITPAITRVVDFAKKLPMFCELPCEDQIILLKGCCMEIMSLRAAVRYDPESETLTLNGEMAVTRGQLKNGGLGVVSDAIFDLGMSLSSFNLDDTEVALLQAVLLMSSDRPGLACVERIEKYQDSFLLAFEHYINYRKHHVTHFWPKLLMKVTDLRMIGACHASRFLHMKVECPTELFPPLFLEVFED
Chain of Voltage-gated inwardly rectifying potassium channel KCNH2 (Homo sapiens) (Q12809 whole entry, looked up): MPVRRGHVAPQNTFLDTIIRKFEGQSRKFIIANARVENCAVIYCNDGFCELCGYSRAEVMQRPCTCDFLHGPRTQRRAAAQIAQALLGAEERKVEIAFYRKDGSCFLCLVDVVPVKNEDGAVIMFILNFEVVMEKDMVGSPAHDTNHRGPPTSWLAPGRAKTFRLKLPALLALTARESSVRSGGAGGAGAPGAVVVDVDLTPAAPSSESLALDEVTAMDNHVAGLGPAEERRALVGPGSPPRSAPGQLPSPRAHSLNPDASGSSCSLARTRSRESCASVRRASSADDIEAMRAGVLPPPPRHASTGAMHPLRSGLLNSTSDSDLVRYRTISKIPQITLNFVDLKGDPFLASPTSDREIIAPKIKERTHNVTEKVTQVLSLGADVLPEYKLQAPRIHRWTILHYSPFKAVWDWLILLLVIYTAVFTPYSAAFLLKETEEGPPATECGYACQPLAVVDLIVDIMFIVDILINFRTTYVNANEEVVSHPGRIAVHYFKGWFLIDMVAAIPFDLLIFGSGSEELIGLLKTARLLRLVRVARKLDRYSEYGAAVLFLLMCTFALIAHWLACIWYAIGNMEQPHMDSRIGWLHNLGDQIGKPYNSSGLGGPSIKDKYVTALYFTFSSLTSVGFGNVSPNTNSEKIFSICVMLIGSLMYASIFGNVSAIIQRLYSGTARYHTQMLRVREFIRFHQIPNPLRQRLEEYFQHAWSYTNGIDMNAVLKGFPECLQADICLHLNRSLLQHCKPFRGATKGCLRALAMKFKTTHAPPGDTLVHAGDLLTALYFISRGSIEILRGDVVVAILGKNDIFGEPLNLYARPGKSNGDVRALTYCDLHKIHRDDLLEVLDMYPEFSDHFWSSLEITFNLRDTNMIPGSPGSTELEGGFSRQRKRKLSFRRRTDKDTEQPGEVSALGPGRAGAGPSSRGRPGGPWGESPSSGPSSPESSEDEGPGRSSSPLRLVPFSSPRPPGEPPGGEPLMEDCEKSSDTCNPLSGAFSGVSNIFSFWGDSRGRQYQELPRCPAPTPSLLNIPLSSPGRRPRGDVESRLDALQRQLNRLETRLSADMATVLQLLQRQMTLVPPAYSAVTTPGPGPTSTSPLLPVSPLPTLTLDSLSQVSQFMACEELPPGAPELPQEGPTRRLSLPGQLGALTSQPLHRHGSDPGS

C=C(C)C1CC=C(C)C(O)C1 (stereo unspecified)
Potency [1]: > 92 µM | activity change, negative = cytotoxicity [2]: -0.158% | activity change, negative = cytotoxicity [3]: 6.86% | activity change, negative = cytotoxicity [4]: 2.7% | outcome [5]: inactive | caspase-3 activation [6]: -2.18% | outcome [7]: inactive | outcome [8]: inactive | outcome [9]: inactive | outcome [10]: inactive | outcome [11]: inactive | outcome [12]: inactive | outcome [13]: inactive | outcome [14]: inactive | outcome [15]: inactive | outcome [16]: inactive | outcome [17]: inactive | activity change % (negative = inhibition) [18]: 0.818% | Potency [19]: inactive | Potency [20]: inactive

O=C(O)c1ccccc1
Potency [1]: > 92 µM | activity change, negative = cytotoxicity [2]: 6.89% | activity change, negative = cytotoxicity [3]: -3.81% | activity change, negative = cytotoxicity [4]: 4.89% | outcome [5]: inactive | caspase-3 activation [6]: 0.102% | outcome [7]: inactive | outcome [8]: inactive | outcome [9]: inactive | outcome [10]: inactive | outcome [11]: inactive | outcome [12]: inactive | outcome [13]: inactive | outcome [14]: inactive | outcome [15]: inactive | outcome [16]: inactive | outcome [17]: inactive | Potency [19]: inactive | Potency [20]: inactive

C=CC(C)(CCC=C(C)C)OC(C)=O (stereo unspecified)
activity change % (negative = inhibition) [18]: -2.58% | Potency [20]: inactive

CC1=C2[C@H](/C=C(\C)C(=O)O)CC[C@@H](C)[C@H]2CC1
Potency [1]: > 92 µM | activity change, negative = cytotoxicity [2]: 10.9% | activity change, negative = cytotoxicity [3]: -15.1% | activity change, negative = cytotoxicity [4]: 9.76% | outcome [5]: inactive | caspase-3 activation [6]: 97.3% (active) | outcome [7]: inactive | outcome [8]: inactive | outcome [9]: inactive | outcome [10]: inactive | outcome [11]: inactive | outcome [12]: inactive | outcome [13]: inactive | outcome [14]: inactive | outcome [15]: inactive | outcome [16]: inactive | outcome [17]: inactive | activity change % (negative = inhibition) [18]: 11.8% | Potency [19]: inactive | Potency [20]: inactive

CCCCCCCCCCCCCC(=O)O
Potency [1]: > 92 µM | activity change, negative = cytotoxicity [2]: -4.4% | activity change, negative = cytotoxicity [3]: -23% | activity change, negative = cytotoxicity [4]: 1.41% | outcome [5]: inactive | caspase-3 activation [6]: -2.86% | outcome [7]: inactive | outcome [8]: inactive | outcome [9]: inactive | outcome [10]: inactive | outcome [11]: inactive | outcome [12]: inactive | outcome [13]: inactive | outcome [14]: inactive | outcome [15]: inactive | outcome [16]: inactive | outcome [17]: inactive | activity change % (negative = inhibition) [18]: 8.19% and 13.5% | Potency [19]: inactive | Potency [20]: inactive

C=CC(=C)CCC=C(C)C
Potency [1]: > 92 µM | activity change, negative = cytotoxicity [2]: 5.78% | activity change, negative = cytotoxicity [3]: 6.82% | activity change, negative = cytotoxicity [4]: -3.53% | outcome [5]: inactive | caspase-3 activation [6]: -0.362% | outcome [7]: inactive | outcome [8]: inactive | outcome [9]: inactive | outcome [10]: inactive | outcome [11]: inactive | outcome [12]: inactive | outcome [13]: inactive | outcome [14]: inactive | outcome [15]: inactive | outcome [16]: inactive | outcome [17]: inactive | activity change % (negative = inhibition) [18]: 9.36% | Potency [19]: inactive | Potency [20]: inactive

COc1cc(/C=C/c2ccccc2)oc(=O)c1
Potency [1]: > 92 µM | activity change, negative = cytotoxicity [2]: 1.71% | activity change, negative = cytotoxicity [3]: -15.2% | activity change, negative = cytotoxicity [4]: -9.29% | outcome [5]: inactive | caspase-3 activation [6]: -4.56% | outcome [7]: inactive | outcome [8]: inactive | outcome [9]: inactive | outcome [10]: inactive | outcome [11]: inactive | outcome [12]: inactive | outcome [13]: inactive | outcome [14]: inactive | outcome [15]: inactive | outcome [16]: inactive | outcome [17]: inactive | activity change % (negative = inhibition) [18]: -8.32% | Potency [19]: inactive | Potency [20]: inactive

COc1ccc(/C=C/c2cc(OC)cc(=O)o2)cc1
Potency [1]: > 92 µM | activity change, negative = cytotoxicity [2]: -11.5% | activity change, negative = cytotoxicity [3]: -20.5% | activity change, negative = cytotoxicity [4]: -3.53% | outcome [5]: inactive | caspase-3 activation [6]: -4.41% | outcome [7]: inactive | outcome [8]: inactive | outcome [9]: inactive | outcome [10]: inactive | outcome [11]: inactive | outcome [12]: inactive | outcome [13]: inactive | outcome [14]: inactive | outcome [15]: inactive | outcome [16]: inactive | outcome [17]: inactive | activity change % (negative = inhibition) [18]: -10.8% | Potency [19]: inactive | Potency [20]: inactive
